What all share (experiment): NCI-60 one-dose screen, 48 h (100 = growth as untreated, 0 = no growth, -100 = all killed)
Details in all cases: 10 µM unless noted

The test system of test [1] is SR leukemia.
The test system of test [2] is RPMI-8226 leukemia.
The subject of test [3] is OVCAR-8 ovarian.
In test [4] the test system is OVCAR-5 ovarian.
Test [5] relates to OVCAR-4 ovarian.
In test [6] the test system is IGROV1 ovarian.
Test [7] has as its system OVCAR-3 ovarian.
Test [8] relates to HS 578T breast.
The test system of test [9] is NCI/ADR-RES ovarian.
Test [10] has as its system T-47D breast.
Test [11] relates to BT-549 breast.
In test [12] the test system is MDA-MB-435 melanoma.
The subject of test [13] is SW-620 colon.
The subject of test [14] is MCF7 breast.
The subject of test [15] is HCC-2998 colon.
Test [16] concerns KM12 colon.
In test [17] the test system is HCT-116 colon.
The test system of test [18] is SK-OV-3 ovarian.

“And” between values parts separate entries of the source, which are not always exact repeats. Equal entries are not always repeated. The panel holds about 83,000 compounds, 20% with a hit somewhere; the sample as a whole holds those more often.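 Method: cells in 96-well plates; compound added at one concentration; 48 h incubation; percent growth measured; values under 10 scored active.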 The source made the active and inactive calls.

For `N=C1N=C(N)CS1`, the growth in [1] was 99.2% (inactive); in test [2] it was 107% (inactive); in test [3], 99.9% (inactive); in test [4], 109% (inactive); in test [5] it was 99.8% (inactive); in [6], 105% (inactive). Besides, the growth in [7] is 106% (inactive); in test [8] it was 109% (inactive); in test [9] it was 113% (inactive); in test [10], 108% (inactive); in [11], 120% (inactive); in test [12] it was 106% (inactive). The growth was 102% (inactive) in [13], 96.8% (inactive) in test [14], 110% (inactive) in test [15] and 107% (inactive) in test [16].
Regarding `CC12CCC(CC1)C(C)(C)O2`, the growth in test [1] was 88.8% (inactive); in test [2], 103% (inactive); in test [3] it was 111% (inactive); in [4] it was 94.3% (inactive); in test [5] it was 113% (inactive); in [6], 103% (inactive). For the same compound, the growth in [7] is 121% (inactive); in test [8], 102% (inactive); in [9], 108% (inactive); in test [10], 97.9% (inactive); in test [11] it was 98.9% (inactive); in test [12], 100% (inactive). For the same compound, the growth is 104% (inactive) in [13]; 98.7% (inactive) in test [14]; 112% (inactive) in test [17]; 107% (inactive) in test [15]; 109% (inactive) in [16].
In the case of `CNC(=O)c1cccc(-c2ccc3c(N4CCOC[C@@H]4C)nc(N4CCOC[C@@H]4C)nc3n2)c1`, the growth in [1] was 9.14% (active) and 1.3% (active); in [2] it was 3.4% (active) and 4.33% (active); in test [3] it was -4.37% (active) and -7.81% (active); in test [4], 8.26% (active) and -3.61% (active); in test [5], -17.7% (active) and -18.2% (active); in test [6] it was -16.6% (active) and -36.1% (active). The growth was 4.95% (active) and 11.5% (inactive) in test [7]; -31.1% (active) in test [8]; 1.66% (active) and -15.6% (active) in test [9]; -24.4% (active) and -34.1% (active) in [10]; 2.05% (active) and -13.4% (active) in test [12]; 11.4% (inactive) and 5.84% (active) in test [13]. Also, the growth is 5.66% (active) and 4.27% (active) in test [14]; 27.7% (inactive) and 15.4% (inactive) in test [17]; 18.6% (inactive) and 4% (active) in [15]; 11.7% (inactive) and 13.2% (inactive) in [16].
For the compound `O=C(O)CSCc1nc2ccccc2[nH]1`, the growth in test [1] is 96.5% (inactive); in test [2], 94% (inactive); in test [3], 113% (inactive); in test [4] it was 110% (inactive); in [5], 107% (inactive); in [6], 109% (inactive). For the same compound, the growth in [7] is 106% (inactive); in [8] it was 102% (inactive); in [9], 101% (inactive); in [10] it was 104% (inactive); in [12], 115% (inactive); in test [13], 103% (inactive). Further, the growth in [14] was 96.4% (inactive); in test [17], 107% (inactive); in test [15], 103% (inactive); in test [16], 111% (inactive).
For the compound `OCc1ccccn1`, the growth in test [1] was 96.9% (inactive); in [3], 108% (inactive); in test [4], 105% (inactive); in [5] it was 113% (inactive); in test [18] it was 117% (inactive); in test [6] it was 116% (inactive). In addition, the growth is 112% (inactive) in test [7]; 106% (inactive) in test [8]; 109% (inactive) in [9]; 107% (inactive) in test [10]; 103% (inactive) in [11]; 103% (inactive) in test [12]. Besides, the growth in test [13] is 104% (inactive); in [14], 95.3% (inactive); in [17], 104% (inactive); in [15], 109% (inactive); in [16], 110% (inactive).
On to `CC(=O)Nc1cccc2c1CCCC2`, for which the growth in test [1] was 104% (inactive) and 109% (inactive); in test [2] it was 88.8% (inactive) and 99% (inactive); in test [3], 86.5% (inactive) and 104% (inactive); in test [4], 98.8% (inactive) and 105% (inactive); in test [5], 106% (inactive) and 107% (inactive); in [6], 119% (inactive) and 96.2% (inactive). The growth in test [7] was 107% (inactive) and 108% (inactive); in test [8], 92.8% (inactive) and 110% (inactive); in [9], 97.6% (inactive) and 96.9% (inactive); in [10] it was 92.7% (inactive); in test [12], 103% (inactive) and 110% (inactive); in test [13], 108% (inactive) and 107% (inactive). The growth is 92.1% (inactive) and 91.2% (inactive) in [14]; 97.5% (inactive) and 102% (inactive) in test [17]; 102% (inactive) and 103% (inactive) in test [16].
On to `O=C1c2c(O)cc(O)cc2OC(c2ccc(O)c(O)c2)C1O` (stereo unspecified), for which the growth was 101% (inactive) in [1]; 99.5% (inactive) in test [2]; 99.1% (inactive) in test [3]; 104% (inactive) in test [4]; 113% (inactive) in [5]; 126% (inactive) in test [6]. The growth was 123% (inactive) in [7]; 109% (inactive) in [8]; 103% (inactive) in [10]; 111% (inactive) in [12]; 104% (inactive) in test [13]; 102% (inactive) in test [14]. Besides, the growth in test [16] was 114% (inactive).
Consider `O=C(Nc1cccc(Cl)c1)c1cc2ccccc2cc1O`, for which the growth is 23.4% (inactive) and 3.87% (active) in test [1]; -19.4% (active) and -4.12% (active) in test [2]; 11.2% (inactive) and 8.75% (active) in [3]; 97.2% (inactive) and 56.4% (inactive) in [4]; 29.7% (inactive) and 10.1% (inactive) in [5]; 22.6% (inactive) and 24.2% (inactive) in test [6]. Besides, the growth in [7] was 18.5% (inactive) and 14.7% (inactive); in test [8], 17.5% (inactive) and 21.8% (inactive); in test [9] it was 4.12% (active) and 9.44% (active); in [10], 15.5% (inactive) and 2.04% (active); in test [11], 6.65% (active) and 0.941% (active); in test [13], 13.1% (inactive) and 13.9% (inactive). The growth in test [14] was 35.5% (inactive) and 16.9% (inactive); in test [17], 18.9% (inactive) and 6.81% (active); in [15], 27.4% (inactive); in test [16], 15.4% (inactive) and 11.8% (inactive).
With `COc1ccc(-c2cn[nH]c2-c2cc(OC)c(OC)c(OC)c2)cc1N`, the growth in test [1] is 12% (inactive) and 19.5% (inactive); in [2] it was 29.4% (inactive) and 23.7% (inactive); in test [3] it was 21.3% (inactive) and 12.9% (inactive); in test [4], 46% (inactive) and 48.7% (inactive); in test [5], 47.6% (inactive) and 38.8% (inactive); in test [6], 37.2% (inactive) and 15.6% (inactive). Further, the growth in [7] was -7.09% (active) and -1.14% (active); in [8], 39.5% (inactive) and 40% (inactive); in [9] it was -5.9% (active) and 4.84% (active); in test [10], 73% (inactive) and 86.7% (inactive); in [11], 30.8% (inactive) and 5.24% (active); in test [12], -47.4% (active) and -19% (active). In addition, the growth in test [13] is 24.7% (inactive) and 27.7% (inactive); in [14], 21.6% (inactive) and 15.8% (inactive); in [15] it was 13.7% (inactive) and 23% (inactive); in test [16], 9.16% (active) and 16.9% (inactive).
For the compound `COc1ccccc1NC(=O)OCC#CCOC(=O)Nc1ccccc1OC`, the growth in [1] is 88% (inactive) and 61.5% (inactive); in test [3], 106% (inactive) and 97.6% (inactive); in test [4], 98.9% (inactive) and 98.3% (inactive); in test [5], 99.2% (inactive) and 94% (inactive); in test [18] it was 104% (inactive) and 94.8% (inactive); in [6], 108% (inactive) and 83.5% (inactive). In addition, the growth was 127% (inactive) and 86.4% (inactive) in test [7]; 99.7% (inactive) and 76.3% (inactive) in test [8]; 98.7% (inactive) and 92.7% (inactive) in [9]; 96.7% (inactive) and 89.2% (inactive) in [10]; 91% (inactive) in [11]; 95.2% (inactive) and 75.5% (inactive) in test [12]. Further, the growth in test [13] is 102% (inactive) and 90.2% (inactive); in test [17], 99.9% (inactive) and 87.4% (inactive); in test [15], 103% (inactive) and 104% (inactive); in test [16], 108% (inactive) and 91.2% (inactive).
Take `O=[N+]([O-])c1ccc(Oc2ccccc2)cc1`: the growth in test [1] is 89.7% (inactive) and 102% (inactive); in test [3], 109% (inactive) and 103% (inactive); in [4], 96.1% (inactive) and 97.3% (inactive); in [5], 113% (inactive) and 121% (inactive); in [18] it was 109% (inactive) and 103% (inactive); in test [6], 84.4% (inactive) and 104% (inactive). The growth is 111% (inactive) in [7]; 100% (inactive) in test [8]; 96.2% (inactive) and 107% (inactive) in [9]; 116% (inactive) and 100% (inactive) in test [10]; 83.9% (inactive) and 106% (inactive) in test [11]; 101% (inactive) and 131% (inactive) in test [12]. The growth in [13] was 95.7% (inactive) and 94.1% (inactive); in test [14], 105% (inactive) and 95.2% (inactive); in test [17], 98.2% (inactive) and 106% (inactive); in [15], 102% (inactive) and 105% (inactive); in test [16] it was 101% (inactive) and 105% (inactive).
Turning to `COc1ccc(CCN(C)CCCC(C#N)(c2ccc(OC)c(OC)c2)C(C)C)cc1OC` (stereo unspecified), the growth in [1] was 80.8% (inactive) and 94.1% (inactive) and 90.1% (inactive); in [3], 97.5% (inactive) and 93.2% (inactive); in [4] it was 93.1% (inactive) and 81% (inactive) and 92.6% (inactive); in [5] it was 85.1% (inactive) and 104% (inactive); in test [18], 101% (inactive) and 98.3% (inactive) and 97.9% (inactive); in test [6], 98.7% (inactive) and 94.4% (inactive). In addition, the growth in [7] is 103% (inactive) and 101% (inactive) and 96% (inactive); in test [8] it was 99.8% (inactive) and 88.1% (inactive) and 93.6% (inactive); in [9], 86.6% (inactive) and 92% (inactive) and 86.1% (inactive); in test [10] it was 98.2% (inactive) and 106% (inactive); in test [11] it was 94.4% (inactive) and 93.3% (inactive) and 94.6% (inactive); in [12] it was 102% (inactive) and 93.3% (inactive) and 97.9% (inactive). Moreover, the growth in test [13] is 92.8% (inactive) and 100% (inactive) and 92.6% (inactive); in test [14] it was 89% (inactive) and 106% (inactive) and 95.3% (inactive); in test [15], 99.7% (inactive) and 111% (inactive) and 97.5% (inactive); in test [16], 114% (inactive) and 115% (inactive) and 95.6% (inactive).

The values above are taken from PubChem BioAssay (NCI).
